The source made the active and inactive calls.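 Rule for the calls: active = high combined rank on largest and smallest cell-count-weighted shift across three tests, rank score above 45, floors 50 and 25 (some results past the limit were not filed as active); inactive = the rest.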
Test: activators of LNCaP cell differentiation, retest, confirmation, side scatter shift, flow cytometry (AID 1069);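 note: LNCaP human prostate cancer cells in low-serum medium with charcoal-stripped FBS; percent of cells with raised granularity gated so DMSO controls show 10%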
Settings: 4 d, stronger effect = higher value

| SMILES | side scatter shift (at 100 µM) | side scatter shift (side scatter shift, at 10 µM) [%] |
| --- | --- | --- |
| Cc1noc(C)c1S(=O)(=O)N1CCC(C(=O)NCCN2CCC(C)CC2)CC1 | 12.7% (inactive) | 4.95 |
| COc1ccc(N2CCN(CCCNC(=O)C3CCCN(S(=O)(=O)c4cnc[nH]4)C3)CC2)cc1 (stereo not drawn) | 32.3% (inactive) | 4.05 |
| Cc1cccc(N2CCN(C(=O)CCNC(=O)Cn3ccc4ccccc4c3=O)CC2)c1C | 0% (inactive) | 2 |
| O=C(c1ccccc1)c1ccc(N2CCNCC2)cc1 | 63% (active) | 7.95 |
| Cc1oc(-c2ccc(Cl)cc2)nc1CN1CCCC(C(=O)NCCCN2CCOCC2)C1 (stereo not drawn) | 42.9% (inactive) | 16.6 |
| Cc1ccccc1-c1nc(CN2CCC(C(=O)NCc3cccnc3)CC2)c(C)o1 | 36.9% (inactive) | 1.35 |
| CCOC(=O)N1CCN(C(=O)C2CCN(Cc3nc(-c4ccccc4C)oc3C)CC2)CC1 | 30.6% (inactive) | 5.15 |
| Cc1ccccc1CN1CCN(CC(=O)NCCCN2CCN(c3ccc(F)cc3)CC2)C1=O | 3.3% (inactive) | 5.15 |
| Cc1noc(/C=C/c2ccco2)c1S(=O)(=O)N1CCC(C(=O)N2CCc3ccccc3C2)CC1 | 54.6% (active) | 7.3 |
| Nc1cccc2cnccc12 | 4.1% (inactive) | 6.95 |
| Cn1cc(CNC(=O)C2c3ccccc3Oc3ccccc32)cn1 | 7.3% (inactive) | 3 |
| COC(=O)Nc1sc2c(c1C(N)=O)CCCCCC2 | 10% (inactive) | 5.65 |
| Cc1ccc(C2=Nc3ccccc3NC(C)(c3ccc(C)o3)C2)o1 (stereo not drawn) | 7.1% (inactive) | 10.1 |
| N#CC1=C(N)OC2=C(C(=O)CCC2)C1c1ccc(OC(=O)N2CCOCC2)cc1 (stereo not drawn) | 7.8% (inactive) | 2.45 |
